Source: PubChem (Broad Institute)
aSyn 5UTR act – Activators working through SNCA 5'UTR binding (MLPCN) | 300,000 compounds, 7.1% hits | alpha-synuclein 5'UTR reporter, activators screen | activity score, % (tested at 7.5 µM), hits read low; in the data active means activity score below about -60%
A number is an active result; . = inactive. Only a sample is shown.

SMILES	aSyn 5UTR act
C/C(=N\NC(=O)c1ccc(CSc2nncn2C)cc1)c1cccs1	-62.1
O=C(Nc1cccc([N+](=O)[O-])c1)c1ccn[nH]1	-106.0
CC(C)OCCCNc1ncnc2c1[nH]c1ccccc12	-178
COc1ccc(C2NN=C(c3ccc(C)cc3)S2)cc1OC (configuration not stated)	-144.3
O=c1c2[nH]c3ccccc3c2ncn1CCC1=CCCCC1	-121
COc1cccc(/C=N/Nc2nc3ccccc3[nH]2)c1OC	-106
Cc1nc2nc(-c3ccc(Cl)cc3)nn2c(C)c1Cl	-234.9
c1cncc(-c2noc(-c3cccc4ccccc34)n2)c1	-225.5
Nc1nnc(/C=C/c2cccc([N+](=O)[O-])c2)s1	-64
COc1cccc(OCc2cc(/C=N/NC(=O)c3ccn[nH]3)ccc2OC)c1	-70.8
Nc1ccccc1N=Cc1ccc(-c2cccc(Cl)c2)o1	-145
CCOc1ccc(-c2nnc(NC(=O)c3ccc(OCC(C)C)c(OC)c3)o2)cc1	.
COc1ccc2c(c1)CC/C(=C\c1ccc(C)o1)C2=O	-170
N=c1n(N)c2ccccc2n1CC(=O)c1ccc(Br)cc1	-109
O=C1CCN(Cc2ccccc2)CCN1CCOc1ccccc1	-99
CN(Cc1cccs1)C(=O)Cc1csc(-c2ccccc2)n1	-116
COC(=O)c1c(NC(C)=O)sc(C(=O)Nc2ccccc2)c1C	-85
CCCCSc1nnc(-c2ccc(OC)cc2)n1C	-132.6
O=c1c(-c2ccc(F)cc2)coc2cc(O)ccc12	-94
Cc1ccc(S(=O)(=O)Cc2ccc(C(=O)N3CCN(c4cccc(C)c4C)CC3)o2)cc1	.
O=C(Nc1cccc(O)c1)c1ccc(C(F)(F)F)cc1	-166.0
NC1=C(Br)C(=O)c2ccccc2C1=O	.
Brc1ccc(CNc2ccc3ncccc3c2)cc1	-194
O=[N+]([O-])c1ccc(N/N=C/c2ccccc2O)cc1	-165
CCOC(=O)C1=C(C)C/C(=N\NC(=O)c2ccccc2O)CC1	-79
SMILES	aSyn 5UTR act
Cc1ccc(-c2nc(C=Nc3ccc(O)cc3)c(O)o2)cc1	-94.7
Cc1cc(C(=O)CSc2cccc[n+]2[O-])c(C)n1-c1ccccc1	.
COc1ccc(NC(=S)N/C(=N/S(=O)(=O)c2ccc(C)cc2)c2ccccc2)cc1	-146
COc1ccccc1C(=O)N1CCN(CCNC(=O)C(=O)Nc2ccc(Br)c(C)c2)CC1	-89
O=C(Nc1nnc(C23CC4CC(CC(C4)C2)C3)s1)c1ccco1	-89
Nc1ccc(-c2nc3ccc(-c4nc5ccccc5o4)cc3[nH]2)cc1	-215
COc1ccc(-c2cc3nc(C)n(N)c(=O)c3s2)cc1	.
COc1cc(C(=O)Nc2ccc3c(c2)OCCO3)ccc1OC(F)F	-153
CCCn1nnc(NC(=O)c2ccc(-c3cccc(Cl)c3)o2)n1	-80.0
CCN1CCN(c2nc3sc4c(c3c3ncnn23)CC(C)CC4)CC1 (configuration not stated)	-64
CCOC(=O)c1cnc2cc(-c3ccc(C(C)(C)C)cc3)nn2c1N	-232
COc1ccc(-n2cnc3sc(-c4ccccc4)cc3c2=O)cc1	-118
Cc1ccc(N(C)S(=O)(=O)c2ccc(-c3cnc(C4CC4)o3)cc2)cc1	.
Cc1ccc(-c2noc(C3CCCCC3)n2)cc1	-187
Cc1ccc(NC(=S)c2ccc(N(C)C)cc2)cc1	.
COC(=O)c1ccc(COc2ccccc2/C=C(\C#N)C(=O)Nc2c(C)cccc2C)cc1	-82
CCCn1nnc(NC(=S)NC(=O)c2cccs2)n1	-101.9
O=C(NNc1c(F)c(F)cc(F)c1F)c1cc2ccccc2oc1=O	-121.7
COc1ccc(C2=NN(S(C)(=O)=O)C(c3cccs3)C2)cc1 (configuration not stated)	-95
CCOc1ccc(-c2cc(CCCC(=O)NCc3ccc(C)cc3)no2)cc1	.
CC(C)(C)C1CCC(=O)N(CCOc2ccccc2)CC1 (configuration not stated)	-101
O=C(O)c1c(-c2ccc(Cl)cc2)cn2ccccc12	-167
COc1ccc(OCc2cc(C(=O)N3CCCCCCC3)no2)c(Cl)c1	-69
CCOC(=O)c1ccc(Nc2cc(C)nc(-c3ccccc3)n2)cc1	-213
CC(=O)Nc1cccc(-c2cc(C)c3cc4c(cc3n2)OCO4)c1	-89
SMILES	aSyn 5UTR act
Clc1nc2sccn2c1/C=N/n1cnc2ccccc21	-148
O=C1CC(c2ccc3c(c2)OCCO3)Oc2ccccc21 (configuration not stated)	-209
C/C(=N\NC(=O)c1cc(-c2cccnc2)nc2ccccc12)c1ccccc1O	.
COc1cccc(C(=O)Nc2cccc(SC)c2)c1	-156.0
COc1ccc(C(=O)c2ccc(CC#N)s2)cc1	-150
CCOC(=O)c1cnc(SCc2ccccc2)nc1N	-183.2
O=C(/C=C/Nc1ccc(F)cc1)c1ccc(Oc2ncccn2)cc1	-115
O=[N+]([O-])c1ccc(Cl)c(/C=N/NC(=S)Nc2ccccc2)c1	-79
CCOc1ccc2nc(N3CCC(C(=O)N4CCN(c5ncccn5)CC4)CC3)sc2c1	-75
CCOC(=O)c1ccc2[nH]c3ccccc3c2c1	-132.6
O=C1NCCN/C1=C\C(=O)c1ccc(Cl)cc1	-109
CC1CC(c2ccccc2)=Nc2ccccc2N1 (configuration not stated)	-100
COc1cccc(-n2cnc3sc(-c4ccccc4)cc3c2=O)c1	-184
O=C(Nc1ccc(-n2cc(Br)cn2)cc1)c1ccncc1	-68.3
Cc1nc(C(=O)Nc2ccccc2)sc1C(=O)Nc1ccccc1	-166
CC(=O)c1ccc(NC(=O)c2ccc3nc(C)sc3c2)cc1	-193
CCOC(=O)c1cnc2c(ccc3ccccc32)c1NCCO	-95.8
N#Cc1cnc(SCCc2ccccc2)nc1N	-71
Cc1ccc(S(=O)(=O)/N=C(/NNC(=O)c2cccc(Cl)c2)c2ccccc2)cc1	-101
CC(C)(C)c1ccc(OCC(=O)Nc2ccc(-c3nc4cccnc4o3)cc2)cc1	-134.8
CCn1cc(Br)c(C(=O)Nc2ccc(F)c(Cl)c2)n1	-110
COc1ccc(C(=O)Cc2cc3ccccc3oc2=O)cc1	-125
O=[N+]([O-])c1cc(C=Nc2ccc3ccccc3c2)ccc1Br	-119
COc1ccc(OCc2cccc(C(=O)O)c2)cc1	.
O=c1c2ccccc2nc2ccc(NCc3cccs3)nn12	-163.9
SMILES	aSyn 5UTR act
CSc1nc2ccc(NC(=O)CSc3nnc(N)s3)cc2s1	-119
O=C(Oc1ccc2ccc(O)cc2c1)c1ccccc1Cl	-128.4
O=C(O)CCC(=O)Nc1sc2c(c1C(=O)Nc1ccccc1)CCCCC2	-78
CCOC(=O)CSc1nc2ccc(N3CCOCC3)cc2c(=O)n1Cc1ccc2c(c1)OCO2	-82
CSc1nnc(NC(=O)C23CC4CC(CC(C4)C2)C3)s1	-128
O=C(CNC(=O)c1ccccc1Br)N/N=C/c1cc(Br)ccc1O	.
